Tau fibril ThT: tau fibrillization inhibition (ThT binding); P10636; recombinant tau K18 P301L, heparin-induced fibrillization, ThT fluorescence; Potency, µM (doses to about 57.4 µM), for the others: at the top dose activity, negative = inhibition, hits mostly inhibitors; 270,000 tested, 2.1% active; AID 1460; further: potency means the concentration at half of the fitted maximal effect; nearly all actives have a fitted effect of over 55% in size
Target sequence (P10636 561-689 P618L limits assumed): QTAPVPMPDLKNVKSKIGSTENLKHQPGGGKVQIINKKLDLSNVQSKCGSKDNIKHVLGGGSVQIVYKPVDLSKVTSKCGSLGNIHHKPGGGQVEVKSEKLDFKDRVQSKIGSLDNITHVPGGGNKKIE
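K18 P301L tau (15 uM + 0.24 uM Alexa 594-tagged), heparin 20 uM, NaOAc pH 7, 6 h 37 C; ThT 30 uM, 1 h RT, ex 450/em 510 nm.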
Sfp inh: inhibitors of Bacillus subtilis Sfp phosphopantetheinyl transferase. Biochemical Sfp PPTase activity, qHTS. Potency, µM, for the others: largest response in the series, negative = inhibition, most hits filed as inhibitors. 310,000 tested, 3.5% active. AID 1490;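 further: the enzyme is Sfp with the accession as filed and its product quenches rhodamine fluorescence; potency means the concentration at half of the fitted maximal effect; 0% = enzyme reaction without inhibitor and -100% = no enzyme wells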
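Buffer: 50 mM Hepes-Na pH 7.6, 10 mM MgCl2, 0.01% Nonidet P-40, 0.01% BSA. Enzyme 15 nM, pre-exposed to compound 15 min; substrates then added and fluorescence change tracked over 30 min.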
Tau fibril FP: inhibitors of human tau fibril formation. K18 P301L tau heparin fibrillization, Alexa594 FP, 6 h. 280,000 tested, 0.39% active. AID 1468. Potency, µM (highest dose often 57.7 µM), without a hit: top-dose activity, negative = inhibition, usual class: inhibitors. P10636; further: potency means the concentration at half of the fitted maximal effect; nearly all actives have a fitted effect of over 55% in size
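FP of Alexa 594-tau after heparin (20 uM) induction. Substrate: human K18 P301L, 15 uM unlabeled, 0.24 uM labeled. Buffer 100 mM sodium acetate pH 7. 6 hr, 37 C.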
Coupling enz: coupling enzyme interference in Giardia aldolase counter-screen | coupling enzyme system counterscreen, AmpLite Red fluorescence | activity change, negative = inhibition, % at 58.2 µM, hits read low | 290,000 tested, 0.67% active | AID 2472; in the data active means activity change below about -30%
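Counterscreen lacking aldolase: glyceraldehyde-3-phosphate coupling-enzyme reagent preincubated 10 min at RT with compound (at 57.5 uM final), then substrate/coupling system with AmpLite Red added; fluorescence read at 525/598 nm after 20 min RT.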
Tau fluor counter: counter-screen for tau fibril formation inhibitors. tau K18 P301L (four-repeat tau fragment) Alexa594 fluorescence, heparin fibrillization. 280,000 tested, 0.93% active. Potency, µM (doses to about 57.7 µM), for the others: top-dose activity change, negative = decrease. AID 1463; further: potency means the concentration at half of the fitted maximal effect; nearly all actives have a fitted effect of over 55% in size
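Human K18 P301L tau (15 uM unlabeled plus 0.24 uM Alexa 594-labeled, final) in 100 mM sodium acetate pH 7 was mixed with compound and 20 uM heparin and incubated 6 hr at 37 C.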
JMJD2E inh: blocks human JMJD2E demethylase activity. B2RXH2. 230,000 tested, 1.6% active. JMJD2E catalytic domain, FDH-coupled NADH fluorescence (FDH is formaldehyde dehydrogenase). Potency, µM (doses to about 57.1 µM), for inactives: top-dose activity change, negative = inhibition, hits mostly inhibitors; active means well fitted inhibition curve with a large enough effect, not every such curve was filed as active; inconclusive means small, poorly fitted or top-dose-only effect, or another doubt; inactive means no such curve, though single readings can be large or run the other way;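 further: potency means the concentration at half of the fitted maximal effect; 0% = wells with enzyme and -100% = buffer wells without enzyme; nearly all actives have a fitted effect of over 50% in size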
Target sequence (B2RXH2 1-337 limits assumed): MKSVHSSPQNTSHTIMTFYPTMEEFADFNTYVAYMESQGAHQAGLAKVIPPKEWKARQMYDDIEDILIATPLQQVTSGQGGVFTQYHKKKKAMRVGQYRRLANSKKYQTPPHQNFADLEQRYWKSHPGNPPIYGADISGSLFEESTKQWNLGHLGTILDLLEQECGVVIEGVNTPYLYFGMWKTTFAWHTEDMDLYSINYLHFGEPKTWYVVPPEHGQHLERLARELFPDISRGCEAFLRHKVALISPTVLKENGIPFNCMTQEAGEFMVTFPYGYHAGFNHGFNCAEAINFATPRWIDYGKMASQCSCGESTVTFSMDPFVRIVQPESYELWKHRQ
An asterisk follows results filed as active; ? = inconclusive; / = no result given; [ ] = remark or other dose. Shown are actives, neighbours in structure and some others; about 5.3% of the full set was active somewhere. Unless noted, the call rests on the fitted dose curve; in most records, active means well fitted curve in the direction sought with a large enough effect; inconclusive means small, poorly fitted or top-dose-only effect, or another doubt; inactive means no such curve, though single readings can be large; an effect the other way counts as inactive or inconclusive. Unless noted, on the % scale 0 is the no-effect control and ±100 the full control effect.

SMILES | Tau fibril ThT | Sfp inh | Tau fibril FP | Coupling enz | Tau fluor counter | JMJD2E inh
Cn1c(N)c(C(=O)COC(=O)c2cc(-c3ccco3)nc3ccccc23)c(=O)n(Cc2ccccc2)c1=O | 12.6µM* | 44.7µM* | ? | 1.6 | ? | ?
CC1=CC(=O)OC1Cc1ccc2ccccc2n1 (centres undefined) | 2.6% | -28.2% | 0.1% | -0.5 | 2.0% | ?
O=C1C2C3C=CC(CC3)C2C(=O)N1/N=C/c1ccc(O)cc1 (centres undefined) | -2.8% | 7.8% | -2.2% | 0.9 | -6.5% | -0.9%
CN(Cc1ccccc1)C(=O)[C@H](Cc1ccc2ccccc2c1)NC(=O)[C@@H]1C[C@@H](O)CN1C(=O)c1cn(C)c2ccccc12 | ? | -6.6% | -4.3% | 4.4 | -21.8% | /
CCN1CCN(C(=S)c2ccc(-c3ccccc3)cc2)CC1 | -2.2% | 22.4µM* | -9.4% | 0.0 | -6.6% | -6.4%
CC1C/C(=N\NC(=O)c2cccnc2)CC(C)(C)C1 (centres undefined) | -4.6% | -9.8% | -1.6% | 2.1 | -0.2% | 71.6%
O=C(/C=C/c1ccc(-c2ccccc2[N+](=O)[O-])o1)c1ccccc1 | 17.8µM* | ? | 5.4% | -25.0 | ? | ?
O=C1CCC(=O)N(O)CCCCCNC(=O)CCC(=O)N(O)CCCCNC(=O)CCC(=O)N(O)CCCCCN1 | 7.0% | ? | -6.3% | 5.2 | 13.1% | 4.47µM*
CC(C)c1cnc2c(c1SCC(=O)NCc1ccccc1Cl)c(=O)n(C)c(=O)n2C | -5.2% | / | -4.8% | / | -4.6% | /
Cc1oc2ncn(C)c(=O)c2c1C(=O)N(C)c1ccccc1F | -1.4% | / | -3.9% | / | -4.2% | /
COc1ccc(-c2c[n+]3c4n2CCCCC4=C(c2ccc(Br)cc2)C3)cc1 | ? | 44.7µM* | 0.4% | -2.3 | -14.2% | ?
CCOC(=O)C1=C(O)/C(=C\c2ccc(OC)c(OC)c2)N=C1C | ? | -5.5% | ? | -5.0 | 0.1% | -6.3%
Cc1noc(-c2ccc(-c3noc(-c4ccc(C(F)(F)F)cc4)n3)cc2)n1 | -2.4% | / | 1.2% | / | -2.1% | /
O=C(CCN1C(=O)/C(=C/c2ccc(Cl)cc2)SC1=S)Nc1ccc(C(=O)O)cc1 | / | -4.0% | / | 4.4 | / | /
COc1cc2c(cc1OC)CN(c1ccc([N+](=O)[O-])cc1Cl)CC2 | 7.08µM* | -50.5% | 0.2% | -14.5 | ? | 8.0%
C=C1C(=O)C=C2CN(C(=O)c3ccccc3)[C@@](Cc3ccc(OC)cc3)(C(=O)OC)[C@@H]12 | ? | 3.98µM* | ? | -0.9 | -8.1% | ?
N#Cc1c(NC(NC(=O)c2ccco2)C(=O)c2ccccc2)sc2c1CCCC2 (centres undefined) | ? | 20µM* | -5.5% | -1.3 | ? | ?
COC(=O)c1ccc(C(=O)Nc2ccc(N)cc2N)cc1 | 12.6µM* | -28.9% | -5.9% | -34.0* | -27.4% | -29.1%
CCOc1ccc2[nH]c(=O)c(CN(Cc3ccco3)C(CC)c3nnnn3Cc3ccccc3)cc2c1 (centres undefined) | 25.1µM* | ? | ? | -4.0 | -12.1% | ?
CSc1ccc(C(=S)N2CCN(CCO)CC2)cc1 | 1.6% | 8.91µM* | 0.5% | 1.0 | 4.5% | -1.0%
COc1cccc(Nc2sc(C(=O)c3ccc(F)cc3)c(N)c2C(=O)NCc2ccc(C)cc2)c1 | ? | / | 1.0% | / | ? | /
Cc1cccc(C)c1OCc1nnc(NC(=O)CSc2ccc(Cl)cc2)s1 | 2.4% | 0.8% | ? | 4.6 | -3.0% | 0.3%
O=C(c1cccs1)N1N=C(c2ccccc2)CC1c1ccccc1 (centres undefined) | -15.6% | 39.8µM* | 0.2% | -0.5 | -13.9% | ?
Cc1ccccc1NC(=O)CSc1ccc(-c2ccco2)nn1 | -8.3% | 22.4µM* | 4.4% | -0.6 | -4.9% | ?
Fc1ccccc1N=C1NN=C(c2ccccc2)CS1 | 22.4µM* | ? | ? | 1.5 | ? | -2.8%
SMILES | Tau fibril ThT | Sfp inh | Tau fibril FP | Coupling enz | Tau fluor counter | JMJD2E inh
Cc1ccc(C(=O)c2ccccc2C(=O)OCC(=O)Nc2cccc([N+](=O)[O-])c2)cc1 | -17.9% | 16.3% | ? | -9.3 | 15.8µM*[quencher] | 2.2%
Cc1cc(F)ccc1S(=O)(=O)Nc1ccccc1C(=O)Nc1ccccc1-c1nc2ccccc2[nH]1 | 8.2% | 29.3% | 12.6µM* | -1.5 | ? | ?
Cc1cccc(NC(=S)NC2CCCCC2)n1 | -1.0% | 50.1µM* | -4.8% | -3.2 | 3.1% | -12.6%
COc1cc(/C=C/C(=O)c2ccc(O)cc2O)ccc1O | / | -29.7% | / | -0.6 | / | /
COc1ccc(CCNC(=O)C23CN(Cc4ccccc4)CC2C(c2ccc([N+](=O)[O-])cc2)=NO3)cc1 (centres undefined) | -18.3% | 50.1µM* | ? | -4.1 | -25.5% | -2.3%
O=C(NCCCCc1ccccc1)C12CN(Cc3ccccc3)CC1C(c1ccc([N+](=O)[O-])cc1)=NO2 (centres undefined) | -12.0% | 28.2µM* | -8.9% | -1.4 | ? | -26.8%
CCN(CC)c1ccc(CNc2ccc3c(c2)ncn3CC)cc1 | / | -18.5% | / | 0.3 | / | /
O=C1c2ccccc2C(=O)c2cc(S(=O)(=O)Nc3ccccc3)ccc21 | 22.4µM* | -24.9% | ? | -18.7 | 14.1µM*[quencher] | 2.6%
COc1ccc(OC)c(/C=C/C(=O)N2C(=O)c3cccc(N)c3C2=O)c1 | 14.1µM* | 4.8% | ? | 1.0 | -18.0% | ?
CC(=O)OCC(NC(=O)C(COCc1ccccc1)NC(=O)OC(C)(C)C)C1OC(n2cc(C)c(=O)[nH]c2=O)C(OC(C)=O)C1OC(C)=O (centres undefined) | / | 20.7% | / | 3.9 | / | /
COc1ccc(/C=C/C(=O)c2cc(Br)ccc2O)cc1OC | ? | -12.6% | -9.6% | 0.5 | -8.2% | -17.2%
CC(C)N(CC#CCC(O)(c1ccccc1)C1CCCC1)CCO (centres undefined) | -4.0% | 20µM* | -5.2% | 3.5 | -8.4% | -2.9%
CC(C)(C)OC(=O)NS(=O)(=O)Nc1ccccc1Br | / | 0.5% | / | 1.7 | / | /
Cc1c2ccccc2c(CSC(=N)N)c2ccccc12 | 12.6µM* | 44.7µM* | ? | -5.2 | -27.6% | 68.7%
CCN1C(=O)C(Cc2nc3ccccc3c(=O)n2-c2ccccc2)c2cc(Br)ccc21 (centres undefined) | ? | / | 4.4% | / | -9.3% | /
CNC(=O)c1c[nH]c2ccc(S(=O)(=O)Nc3ccccc3F)cc2c1=O | / | 14.4% | / | -0.5 | / | /
CC1=Nc2ccccc2/C1=C/c1sc(=S)n(-c2cccc(C(=O)O)c2)c1O | 3.55µM* | 4.9% | 11.7% | 1.4 | ? | -6.9%

Screening data deposited in PubChem by National Center for Advancing Translational Sciences (NCATS).
